Laboratory results as given in PubChem BioAssay (NCI).
The panel holds about 79,000 compounds, 15% with a hit somewhere; the sample as a whole holds those more often. Values without a mark were called inactive. Calls of active or inactive are those of the source. Rule as the data show it: active = growth inhibition above about 70%; inactive = the rest.

Experiments:
[1] = NCI Yeast Anticancer Drug Screen. Data for the rad52 strain (AID 147);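 also: 0% = growth of vehicle-treated control cultures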; settings: S. cerevisiae rad52 mutant growth inhibition, active compounds read high
Method in brief: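 Inhibition of yeast growth, referenced to vehicle controls, was the measured output for a strain with defective DNA damage repair.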

[2] = NCI Yeast Anticancer Drug Screen. Data for the wt1 strain (AID 149);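 also: 0% = growth of vehicle-treated wt1 cultures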; settings: S. cerevisiae wt1 strain (SPY 50644) growth inhibition, active compounds read high
Method in brief: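 wt1 strain grown with compound or vehicle; inhibition taken from the growth difference.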

[3] = NCI Yeast Anticancer Drug Screen. Data for the rad50EPP+ strain (AID 151);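 also: 0% = growth of vehicle-treated control cultures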; settings: S. cerevisiae rad50 mutant strain, active compounds read high
Method in brief: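 Genetically defined yeast (rad50EPP+, DNA damage repair alteration) is grown with compound, and inhibition of growth is expressed relative to vehicle-treated controls.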

[4] = NCI Yeast Anticancer Drug Screen. Data for the mgt1 strain (AID 153); settings: S. cerevisiae mgt1 mutant growth inhibition, active compounds read high
Method in brief: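 In the mgt1 strain, test compounds were added and growth inhibition was determined relative to vehicle-treated controls.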

[5] = NCI Yeast Anticancer Drug Screen. Data for the rad50 strain (AID 155);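 also: 0% = growth of vehicle-only cultures of the same strain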; settings: S. cerevisiae rad50 strain growth inhibition, active compounds read high
Method in brief: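 DNA repair mutant yeast, compound exposure, growth read-out; inhibition is taken relative to vehicle.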

[6] = NCI Yeast Anticancer Drug Screen. Data for the mec2-1 strain (AID 157); settings: S. cerevisiae mec2-1 strain, active compounds read high
Method in brief: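 Each compound was tested on mec2-1 yeast, a strain altered in DNA damage repair or cell cycle control. Growth inhibition is reported relative to vehicle.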

[7] = NCI Yeast Anticancer Drug Screen. Data for the rad14 strain (AID 159);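 also: 0% = growth of vehicle-treated control cultures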; settings: S. cerevisiae rad14 strain growth inhibition, active compounds read high
Method in brief: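 DNA repair-defective yeast, compound-exposed; % growth inhibition derived by comparison with vehicle-treated controls.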

[8] = NCI Yeast Anticancer Drug Screen. Data for the sgs1 mgt1 strain (AID 161);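 also: 0% = growth of cultures given vehicle only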; settings: S. cerevisiae sgs1 mgt1 strain, active compounds read high
Method in brief: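 Inhibition of yeast growth, normalised to vehicle-treated controls, is reported for a strain bearing genetic alterations in DNA damage repair.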

[9] = NCI Yeast Anticancer Drug Screen. Data for the CLN2oe strain (AID 163);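 also: 0% = growth of vehicle-only control cultures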; settings: S. cerevisiae CLN2oe strain, active compounds read high
Method in brief: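 First, the altered yeast strain was treated with each compound; second, its growth was measured; finally, inhibition was derived by comparison with vehicle controls.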

[10] = NCI Yeast Anticancer Drug Screen. Data for the cln2 rad14 strain (AID 165);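 also: 0% = growth equal to vehicle treated cultures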; settings: S. cerevisiae cln2 rad14 strain, active compounds read high
Method in brief: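 Test compounds were added to cln2 rad14 yeast cultures; inhibition of growth was then determined by comparison with vehicle treatment.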

[11] = NCI Yeast Anticancer Drug Screen. Data for the bub3 strain (AID 167); settings: S. cerevisiae bub3 mutant strain, active compounds read high
Method in brief: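 In this screen, a yeast mutant lacking normal mitotic checkpoint function is challenged with compound. Relative growth versus vehicle gives the inhibition value.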

[12] = NCI Yeast Anticancer Drug Screen. Data for the wt2 strain (AID 169);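 also: 0% = growth of vehicle-treated yeast cultures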; settings: S. cerevisiae wt2 strain growth inhibition, active compounds read high
Method in brief: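 The panel's yeast strains carry defined changes in DNA repair or cell cycle genes. Each strain is grown with compound, and growth loss is scored relative to vehicle.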

[13] = NCI Yeast Anticancer Drug Screen. Data for the mlh1 strain (AID 171);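 also: 0% = growth of vehicle-treated control cultures of the same strain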; settings: S. cerevisiae mlh1 strain growth inhibition, active compounds read high
Method in brief: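 Inhibition values reflect reduced yeast growth in the presence of compound, referenced to vehicle controls, using a strain chosen for its alteration in DNA repair or cell cycle control.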

[14] = NCI Yeast Anticancer Drug Screen. Data for the sgs1 strain (AID 173);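 also: 0% = growth of vehicle-only control cultures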; settings: S. cerevisiae sgs1 mutant, active compounds read high
Method in brief: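 Vehicle-treated cultures served as reference for growth inhibition of a yeast strain altered in DNA damage repair or cell cycle control after compound exposure.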

[15] = NCI Yeast Anticancer Drug Screen. Data for the mlh1 rad18 strain (AID 175); settings: S. cerevisiae mlh1 rad18 strain growth inhibition, active compounds read high
Method in brief: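 Inhibition values reflect reduced growth of mutant yeast versus vehicle-treated controls following compound exposure; the mutations affect DNA damage repair.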

[16] = NCI Yeast Anticancer Drug Screen. Data for the rad18 strain (AID 177); settings: S. cerevisiae rad18 mutant growth inhibition, active compounds read high
Method in brief: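 Steps: expose repair-mutant yeast to compound; measure growth; express as inhibition relative to vehicle control.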

[17] = at 5.0 µM (retest, dose inferred, filed as 0.5)
[18] = at 50.0 µM (retest, dose inferred, filed as 5.0)

In the case of Cc1ccc([N+]2=NC(c3ccccc3)=NN(c3ccccc3)C2)cc1, the growth inhibition ([1]; at 1.2 µM) is reported as 9%, the growth inhibition ([1]; at 3.7 µM) is reported as 15% and the growth inhibition ([1]; at 11.0 µM) is reported as 19%. For the same molecule, the growth inhibition ([1]; at 33.0 µM) was 90% (active), the growth inhibition ([1]; at 100.0 µM) was 96% (active) and the growth inhibition ([2]; at 1.2 µM) was 1%. For the same molecule, the growth inhibition ([2]; at 3.7 µM) was 5%, the growth inhibition ([2]; at 11.0 µM) was 8% and the growth inhibition ([2]; at 33.0 µM) was 27%. For the same molecule, the growth inhibition ([2]; at 100.0 µM) was 96% (active), the growth inhibition ([3]; at 1.2 µM) was 5% and the growth inhibition ([3]; at 3.7 µM) was 15%. It also gave a growth inhibition ([3]; at 11.0 µM) of 35%, a growth inhibition ([3]; at 33.0 µM) of 45% and a growth inhibition ([3]; at 100.0 µM) of 45%. It also gave a growth inhibition ([4]; at 1.2 µM) of 7%, a growth inhibition ([4]; at 3.7 µM) of 9% and a growth inhibition ([4]; at 11.0 µM) of 9%. The growth inhibition ([4]; at 33.0 µM) was 89% (active), the growth inhibition ([4]; at 100.0 µM) was 97% (active) and the growth inhibition ([5]; at 1.2 µM) was 6%. The growth inhibition ([5]; at 3.7 µM) was 0%, the growth inhibition [5, 17] was 15% and the growth inhibition ([5]; at 11.0 µM) was 2%. The growth inhibition ([5]; at 33.0 µM) was 84% (active), the growth inhibition [5, 18] was 41% and the growth inhibition ([5]; at 50.0 µM) was 97% (active). The growth inhibition ([5]; at 100.0 µM) was 95% (active), the growth inhibition ([6]; at 1.2 µM) was -1% and the growth inhibition ([6]; at 3.7 µM) was -3%. For the same molecule, the growth inhibition [6, 17] was 2%, the growth inhibition ([6]; at 11.0 µM) was 1% and the growth inhibition ([6]; at 33.0 µM) was 65%. The growth inhibition [6, 18] was 16%, the growth inhibition ([6]; at 50.0 µM) was 91.8% (active) and the growth inhibition ([6]; at 100.0 µM) was 96% (active). For the same molecule, the growth inhibition ([7]; at 1.2 µM) was 5%, the growth inhibition ([7]; at 3.7 µM) was 5% and the growth inhibition ([7]; at 11.0 µM) was 18%. The growth inhibition ([7]; at 33.0 µM) was 44%, the growth inhibition ([7]; at 100.0 µM) was 96% (active) and the growth inhibition [8, 17] was 10%. For the same molecule, the growth inhibition [8, 18] was 12%, the growth inhibition ([8]; at 50.0 µM) was 95.3% (active) and the growth inhibition ([9]; at 1.2 µM) was 2%. For the same molecule, the growth inhibition ([9]; at 3.7 µM) was -1%, the growth inhibition ([9]; at 11.0 µM) was 2% and the growth inhibition ([9]; at 33.0 µM) was 46%. For the same molecule, the growth inhibition ([9]; at 100.0 µM) was 96% (active), the growth inhibition [10, 17] was 11% and the growth inhibition [10, 18] was 69%. The growth inhibition ([10]; at 50.0 µM) was 95.8% (active), the growth inhibition ([11]; at 1.2 µM) was 0% and the growth inhibition ([11]; at 3.7 µM) was -1%. For the same molecule, the growth inhibition [11, 17] was -2%, the growth inhibition ([11]; at 11.0 µM) was 12% and the growth inhibition ([11]; at 33.0 µM) was 94% (active). For the same molecule, the growth inhibition [11, 18] was 98% (active), the growth inhibition ([11]; at 50.0 µM) was 97.2% (active) and the growth inhibition ([11]; at 100.0 µM) was 96% (active). For the same molecule, the growth inhibition ([12]; at 1.2 µM) was 0%, the growth inhibition ([12]; at 3.7 µM) was 4% and the growth inhibition ([12]; at 11.0 µM) was 7%. The growth inhibition ([12]; at 33.0 µM) was 83% (active), the growth inhibition ([12]; at 100.0 µM) was 97% (active) and the growth inhibition ([13]; at 1.2 µM) was 1%. For the same molecule, the growth inhibition ([13]; at 3.7 µM) was 4%, the growth inhibition ([13]; at 11.0 µM) was 7% and the growth inhibition ([13]; at 33.0 µM) was 78% (active). The growth inhibition ([13]; at 100.0 µM) was 97% (active), the growth inhibition ([14]; at 1.2 µM) was 0% and the growth inhibition ([14]; at 3.7 µM) was 1%. The growth inhibition ([14]; at 11.0 µM) was 5%, the growth inhibition ([14]; at 33.0 µM) was 87% (active) and the growth inhibition ([14]; at 100.0 µM) was 97% (active). For the same molecule, the growth inhibition [15, 17] was 3%, the growth inhibition [15, 18] was 45% and the growth inhibition ([15]; at 50.0 µM) was 97.2% (active). For the same molecule, the growth inhibition ([16]; at 1.2 µM) was 2%, the growth inhibition ([16]; at 3.7 µM) was 11% and the growth inhibition ([16]; at 11.0 µM) was 11%. For the same molecule, the growth inhibition ([16]; at 33.0 µM) was 90% (active) and the growth inhibition ([16]; at 100.0 µM) was 96% (active).
